Measurements published in PubChem BioAssay (NCI).
About 83,000 compounds went through this panel and 20% of them were active in at least one assay; those are over-represented in the sample as a whole.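 Compound tested at a single concentration for 48 hours in 96-well plates; a percent growth value below 10 was scored as active.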 Unmarked numbers belong to inactive results. Activity calls are given as the source filed them.

Tests used:
Experiment in all cases: NCI-60 one-dose screen, 48 h (100 = growth as untreated, 0 = no growth, -100 = all killed)
Details in all cases: 10 µM unless noted
[1] = test system: NCI-H23 lung
[2] = test system: NCI-H226 lung
[3] = test system: NCI-H322M lung
[4] = test system: HOP-62 NSCLC
[5] = test system: NCI-H460 lung
[6] = test system: HOP-92 NSCLC
[7] = test system: NCI-H522 lung
[8] = test system: A549/ATCC NSCLC
[9] = test system: 786-0 renal
[10] = test system: COLO 205 colon
[11] = test system: DU-145 prostate
[12] = test system: K-562 leukemia
[13] = test system: MALME-3M melanoma
[14] = test system: MDA-MB-231 breast
[15] = test system: RXF 393 renal
[16] = test system: SF-268 CNS
[17] = test system: SF-295 CNS
[18] = test system: SF-539 CNS
[19] = test system: UACC-257 melanoma
[20] = test system: M14 melanoma

Structure (SMILES) | growth [1] | growth [2] | growth [3] | growth [4] | growth [5] | growth [6] | growth [7] | growth [8] | growth [9] | growth [10] | growth [11] | growth [12] | growth [13] | growth [14] | growth [15] | growth [16] | growth [17] | growth [18] | growth [19] | growth [20]
COc1ccccc1NS(=O)(=O)c1ccc2oc(SC(C)C)nc2c1 | 61% | 53.8% | 99.7% | 97.3% | 77.2% | 79.4% | 65.6% | 75.9% | 64.2% | 109% | 98.9% | 45.8% | 81.7% | 86.5% | 107% | 89.8% | 88.5% | 103% | 71.8% | 110%
COc1ccc(NC2=C(Sc3nc(C)cc(C)n3)C(=O)N(Cc3ccccc3)C2=O)cc1Cl | 84.5% [30 µM] | 79.9% [30 µM] | 111% [30 µM] | 96.3% [30 µM] | 60.7% [30 µM] | 26.9% [30 µM] | 85.7% [30 µM] | 74.3% [30 µM] | 80.4% [30 µM] | 110% [30 µM] | 113% [30 µM] | 69.7% [30 µM] | 95.4% [30 µM] | 85.4% [30 µM] | 50.8% [30 µM] | 57.8% [30 µM] | 39.6% [30 µM] | 101% [30 µM] | 43.9% [30 µM] | 95.9% [30 µM]
Cn1cc(C(=O)c2nc(-c3c[nH]c4ccc(F)cc34)no2)c2cc(F)ccc21 | 88% | 69.5% | 93.6% | 91.2% | 96.4% | 85.5% | 80.1% | 104% | 103% | 94.5% | 101% | 66.1% | 87.3% | 108% | 108% | 96% | 98% | 95.1% | 99.2% | 97%
COc1cc(-c2nn(C)nc2-c2cc3ccccc3s2)cc(OC)c1OC | 30.4% | 55.5% | 44.9% | 32.7% | 13% | 64.9% | 0.184% (active) | 23.3% | 36.8% | -14.5% (active) | 20.1% | 8.42% (active) | 76.1% | 37.7% | 35.3% | 39.8% | 9.39% (active) | -9.68% (active) | 54.7% | 10.9%
Cn1nc(N)c2cc([C@@H]3Nc4ccc5[nH]ncc5c4[C@H]4C5CCC(C5)[C@@H]34)ccc21 (stereo not given in full) | 26.9% | 30.6% | 48.9% | 46.9% | 2.68% (active) | 105% | 17.9% | 28.5% | 34.7% | 2.47% (active) | 18.8% | 9.76% (active) | 52.7% | 48.5% | -11.1% (active) | 42.5% | 9.61% (active) | -15.5% (active) | 77.4% | 3.16% (active)
COc1cccc(-c2nc3sccn3c2-c2ccnc(NCCNS(=O)(=O)c3ccc(F)cc3)c2)c1 | 27.2% | 24% | 58.6% | 43.7% | 21.4% | 41% | 32.3% | 22.7% | 41.6% | 23.4% | 26.3% | 13.4% | 42.7% | 55.6% | 42.2% | 34.7% | 14.5% | 55.5% | 40% | 23.9%
O=C1CC[C@H](c2ccc(O)c3c2C(=O)[C@@H]2O[C@@H]2C3=O)c2cccc(O)c21 | 94.4% | -14.6% (active) | 98% | 79% | 97.1% | 38.4% | -29.4% (active) | 87.2% | 44.8% | -34.6% (active) | 21.1% | 0.986% (active) | 86.5% | 43.5% | 16.9% | 84.4% | 91.3% | 75% | 38% | 69.6%
c1ccc(Cn2cc(-c3nc4ccccc4s3)c3cccnc32)cc1 | 96.6% | 92.4% | 101% | 96.1% | 102% | 98.3% | 87.9% | 104% | 104% | 118% | 102% | 129% | 95% | 84% | 115% | 99% | 102% | 100% | 110% | 106%
COc1cc(/C=C/C(=O)c2ccc(O)c(CN3CCN(c4cc5c(cc4F)c(=O)c(C(=O)O)cn5C4CC4)CC3)c2)cc(OC)c1OC | 42.8% | 76.9% | 30% | 72.3% | 34.8% | 81.2% | 27.6% | 43.1% | 49.8% | 106% | 24.6% | 10.6% | 74.3% | 76.7% | 28.1% | 54.9% | 86.5% | 49.6% | 64.5% | 48.8%
CCCOc1cc2ccccc2cc1C(=O)Nc1nc(N)c2c(ccc3nccc32)[nH]1 | -55.1% (active) | -56.6% (active) | -35.1% (active) | -68.8% (active) | -75.8% (active) | -71.2% (active) | -59.6% (active) | -70.3% (active) | -71.9% (active) | -78.3% (active) | -65.8% (active) | -28.9% (active) | -76.1% (active) | -67.1% (active) | -77.1% (active) | -68.6% (active) | -76.6% (active) | -77.7% (active) | -77.6% (active) | -69.8% (active)
COc1cc(/C=C/C(=O)c2c(C)oc3nc[nH]c(=O)c23)cc(OC)c1OC | 68.9% | 92.1% | 85.8% | 101% | 83.7% | 96.4% | 47.7% | 81.6% | 94.3% | 95.4% | 64.8% | 45.2% | 88.1% | 86.7% | 66.3% | 81.3% | 104% | 95.7% | 73% | 75.3%
Cc1cc(N2CCOCC2)nc(NCc2cc(Nc3ccnc4cc(Cl)ccc34)ccc2F)n1 | -32.9% (active) | 16.1% | -27.6% (active) | -63% (active) | -65.7% (active) | -30.8% (active) | -61% (active) | -49.4% (active) | -93.7% (active) | -70.9% (active) | -57.6% (active) | -4.96% (active) | -73.7% (active) | -78.3% (active) | -92.4% (active) | -52.5% (active) | -84.4% (active) | -80.4% (active) | -68.3% (active) | -83.7% (active)
Cc1ncc(C(=O)Nc2ccc(CN3CCN(C)CC3)c(C(F)(F)F)c2)cc1C#Cc1cnc2cccnn12 | -38.4% (active) | -56.8% (active) | -1.83% (active) | 4.59% (active) | -53.1% (active) | -4.77% (active) | -18.9% (active) | -2.38% (active) | 1.06% (active) | -41.5% (active) | 5.5% (active) | 0.556% (active) | -72% (active) | -1.12% (active) | -58.1% (active) | -29.8% (active) | 8.94% (active) | -52.2% (active) | -2.41% (active) | -79.9% (active)
CCCCCCN(CCCCCC)CCC(O)c1ccc2ccccc2c1 (stereo not given) | 45.3% | 79.2% | 80.9% | 101% | 51.5% | 2.35% (active) | 60.2% | 74.5% | 54.1% | 39.5% | 74.3% | 27.9% | 68.5% | 42.4% | 46.7% | 73.3% | 52.5% | 61.9% | 85.3% | 50.2%
O=C(COc1cccc(/C=C2\COc3ccccc3C2=O)c1)Nc1nccs1 | 13.4% | 95.4% | 99.3% | 83.3% | 87.9% | -3.51% (active) | -30.5% (active) | 101% | 95.5% | 87.3% | 96.6% | -80.5% (active) | 54.2% | 83.7% | 48.3% | 70.1% | 112% | 83.7% | 86% | -78.2% (active)
